About 83,000 compounds went through this panel and 20% of them were active in at least one assay; those are over-represented in the sample as a whole.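 Results are percent growth after 48 hours of single-concentration exposure. 100 means growth as in untreated cells, lower positive values show inhibition; negative values down to -100 show cell death.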 A number with no mark means an inactive call. Active and inactive are the calls of the source.

The subject of this experiment is HCC-2998 colon. The experiment can be described thus: NCI-60 one-dose screen, 48 h (100 = growth as untreated, 0 = no growth, -100 = all killed). The note with it: 10 µM unless noted. The protocol: Growth inhibition of the HCC-2998 human tumor cell line is measured as a screen for anti-cancer activity. Cells are grown in 96 well plates and exposed to the test compound for 48 hours. Compounds are tested at a single concentration, which is 10^-5 M for most compounds. The reported endpoint is percent growth (GI% or GIPRCNT), where numbers from 0 - 100% represent growth inhibition, and numbers from -100% - 0 represent cell death. For example, a value of 40 represents 60% growth inhibition. A value of 0 means no net growth occurred over the course of the experiment. A value of -40 indicates 40% of cells at the beginning of the experiment died by the end of the experiment. A value of -100 means all cells are dead at the end of the experiment.
NCI-60 Human Tumor Cell Lines Screen was performed using the standard one-dose NCI protocol, which is described in more detail at https://dtp.cancer.gov/discovery_development/nci-60/default.htm.
Compounds with GIPRCNT values below 10 were considered active. Activity score was based on GIPRCNT using the following formula: […]
Score is 0 for GIPRCNT values of 100 or above, 50 for GIPRCNT values of 0, and 100 for GIPRCNT values of -100.
Regarding `Cc1nc2sc(C(=O)Nc3cccc(Cl)c3C)c(N)c2cc1C(=O)c1ccccc1`, the growth is 7.04% (active).

For `COc1ccc(-c2csc(NC(=O)CSc3nc(-c4ccccc4)cc(=O)[nH]3)n2)cc1`, the growth was 83.5%.

For `O=C(/C=C(/C=C/c1cccc2[nH]ccc12)OB(F)F)/C=C/c1cccc2[nH]ccc12`, the growth was -84.1% (active).

As to `C=CCn1c(SCC(=O)Nc2ccc(C(=O)/C=C/c3cc4cc(OC)ccc4nc3Cl)cc2)nnc1-c1ccc(Br)cc1`, the growth was 95.1%.

With `COc1ccc2nc(NC(=O)CSc3nnc4n3S(=O)(=O)c3ccccc3N4C)sc2c1`, the growth was 108%.

Consider `CCCC(=O)NC(c1ccc2c(c1)OCO2)c1ccc2cccnc2c1O` (stereo not given), for which the growth was 38%.

In the case of `CC(C)CCNC(=O)Cn1cccc(NC(=O)OCc2ccccc2)c1=O`, the growth was 103%.

Take `CC/C(=C(/c1ccc(Cl)cc1)c1ccc(OCCN2CCCC2)cc1)c1ccc(OC)cc1`: the growth was 71.1%.

On to `CN(Cc1ccc(C(F)(F)F)cc1)CC(O)C(=O)Nc1ccc(Cl)cc1` (stereo not given), for which the growth was -48.2% (active).

Regarding `CC(=O)OC[C@]12CCC(C)(C)C[C@H]1[C@@]1(O)[C@H](O)C[C@@H]3[C@@]4(C)CCCNC(C)(C)[C@@H]4CC[C@@]3(C)[C@]1(C)CC2`, the growth was 109%.

On to `CN1CCN(Cc2ccc(NC(=O)c3cncc(C#Cc4cnc(N)c5ccccc45)c3)cc2C(F)(F)F)CC1`, for which the growth is -92.3% (active).

Take `COC(=O)CNC(=O)[C@H](Cc1ccccc1)NCc1ccncc1`: the growth was 103%.

As to `Oc1c(Cl)cc(Cl)c2ccc(Cn3cc(-c4ccc(C(F)(F)F)cc4)nn3)nc12`, the growth was 105%.

As to `CCOC(=O)c1cnc2ccccc2c1Cl`, the growth was 98.4%.

For the compound `C#CCOc1cccc(Nc2ncnc3c(NC(=O)C=C)cccc23)c1`, the growth was 79%.

Consider `CCCCC(=O)Nc1ncc(Cc2ccc(Cl)cc2)s1`, for which the growth is 65.8%.

For the compound `COC1=CC(c2ccc[nH]2)=N/C1=C\c1[nH]c(C)c(C(=O)OCc2ccccc2)c1C`, the growth was -54.5% (active).

For the compound `CN(C)C1CCN(Cc2ccc(NC(=O)c3cncc(C#Cc4cnc(N)c5ncccc45)c3)cc2C(F)(F)F)CC1`, the growth is 99.6%.

For `Cn1cc(-c2csc(-c3c[nH]c4ccc(Br)cc34)n2)c2cnccc21`, the growth was -76.5% (active).

In the case of `CC(C)(C)[Si](C)(C)O[C@H]1C(=O)C=CN2CC=C[C@@H]12`, the growth was 111% [100 µM].

Take `CCNc1cc(-c2cccc(OC(F)(F)F)c2)nc2ccc(N3CCCC3)cc12`: the growth was 6.29% (active).

Regarding `O=C1c2cc(Cl)ccc2S(=O)(=O)c2c(NCCCNCCO)nc3ccccc3c21`, the growth is 78.5%.

As to `COC(=O)[C@]1(C)CCC[C@]2(C)[C@H]3C[C@H]4C(C(C)C)=C[C@]3(CC[C@H]21)[C@H]1[C@@H]4[C@@H](OCCC#N)CC[C@@H]1OCCC#N`, the growth is 65.1%.

For the compound `COc1cc(OC)c2sc(-c3ccc(-n4cncc4-c4ccc(OC)c(OC)c4)cc3)nc2c1`, the growth is 76.4%.

Consider `CC1(C)c2[nH]c3ccccc3c2C[C@]2(C)[C@H]3CC=C4[C@@H]5C[C@@](C)(C(N)=O)CC[C@]5(C)CC[C@@]4(C)[C@]3(C)CC[C@@H]12`, for which the growth was 69.6%.

As to `O=C1/C(=C/c2ccccc2Br)COc2ccc(O)c(O)c21`, the growth was 44.2%.

As for `COc1cc2c(c(OC)c1OC)C(=O)CC(c1cccc(NC(=O)c3ccc(Br)cc3)c1)O2` (stereo not given), the growth is 72.7%.

On to `O=C(Cn1cc(CN2C(=O)c3ccccc3S2(=O)=O)nn1)Nc1nc2ccccc2s1`, for which the growth is 113%.

Consider `CN(C)CCCn1c2c(c3ncccc3c1=O)C(=O)c1ccccc1-2`, for which the growth is 63.9%.

Take `CCCCCC(=O)OCC(=O)O[C@@H]1C[C@]2(C(C)C)O[C@@]1(C)[C@@H]1CC[C@@H](C)[C@H]1[C@@H]2OC(=O)/C=C/c1ccccc1`: the growth is 88.5%.

Regarding `CCOC(=O)c1cc(-c2ccc([N+](=O)[O-])cc2)n(-c2ccc(C(=O)O)c(O)c2)c1C`, the growth is 98.9%.

On to `O=C(Nc1nc2ccc(F)cc2s1)c1cccnc1Nc1ccc(Cl)cc1`, for which the growth was 31.1%.

As for `COc1ccc(-c2nnc(-c3ccc4c(c3)nc(-c3ccncc3)n4C3CCCCC3)o2)cc1`, the growth is 88.8%.

For `O=C(CSc1nnc2n1S(=O)(=O)c1ccccc1N2c1ccccc1)Nc1nc2ccc(F)cc2s1`, the growth was 95.6%.

Turning to `CC1(C)CCC(S(=O)(=O)c2ccc3c(c2)/C(=N\O)c2cc(S(=O)(=O)N4CCC(O)(c5cccc(C(F)(F)F)c5)CC4)ccc2-3)CC1`, the growth was -82.9% (active).

Regarding `CN(C)CCCC1(c2ccc(F)cc2)OCc2cc(-c3cccc4[nH]ccc34)ccc21` (stereo not given), the growth is -30.6% (active).

`COc1ccc2c(c1)c(-c1noc(C(=O)c3cn(C)c4ccc(Br)cc34)n1)cn2C`: the growth was 100%.

With `COc1ccccc1NC(=O)Cn1cc(CN2CCN(c3ccnc4cc(Cl)ccc34)CC2)nn1`, the growth was 107%.

On to `O=C(NNc1nccc(Nc2ccc(S(=O)(=O)Nc3ccncc3)cc2)n1)c1ccccc1`, for which the growth is 21.4%.

Take `CCC(=C(c1ccc(OCCN2CCCC2)cc1)c1ccc(OCCN2CCCC2)cc1)c1ccc(Cl)cc1`: the growth is -93.7% (active).

Values taken from PubChem BioAssay (NCI).
